The full data set covers some 7,900 targets. This sample favours those with a hit. About 0.6% of all pairs of compound and target were hits.
Columns and labels:
Test in all cases: log2 fold change, soluble protein after heating vs DMSO (PISA); higher = thermal stabilisation; K562 cells, 10 uM, 30 min; active = over 0.2 and 3.5 SD of the protein, either way, in both replicates (recomputed)
[1] = compound: CS(=O)(=O)c1ccc(-c2cnc(N)c(C(=O)Nc3ccccc3)n2)cc1
Outline: (§1)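 Thermal stability values are relative to control samples and come from duplicates. They are expressed as log2 fold changes. For measurement, K562 cells (2×10^6 cells/mL) received 10 μM compound for 30 min, and aliquots were heated for 3 min over 48°C-58°C, pooled, and extracted at 4°C in PBS with 0.5% NP-40. Soluble protein, the supernatant after 21,000xg for 90 min, was quantified by TMTpro 16plex LC-MS/MS with equalised channel sums.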

crizotinib = compound: C[C@@H](Oc1cc(-c2cnn(C3CCNCC3)c2)cnc1N)c1c(Cl)ccc(F)c1Cl [crizotinib]
Outline: as §1

[2] = compound: C[C@@H]1COCCN1C2=NC(=NC(=C2)C3(CC3)S(=O)(=O)C)C4=C5C=CNC5=CC=C4
Outline: as §1

[3] = compound: C[C@H](C1=CC=C(C=C1)C(=O)NC2=C3C=CNC3=NC=C2)N
Outline: as §1

duvelisib = compound: C[C@H](Nc1ncnc2nc[nH]c12)c1cc2cccc(Cl)c2c(=O)n1-c1ccccc1 [duvelisib]
Outline: as §1

gandotinib = compound: Cc1cc(Nc2cc(CN3CCOCC3)c3nc(C)c(Cc4ccc(Cl)cc4F)n3n2)n[nH]1 [gandotinib]
Outline: as §1

tozasertib = compound: Cc1cc(Nc2cc(N3CCN(C)CC3)nc(Sc3ccc(NC(=O)C4CC4)cc3)n2)n[nH]1 [tozasertib]
Outline: as §1

[4] = compound: Cc1cc(SCc2sc(-c3ccc(C(F)(F)F)cc3)nc2C)ccc1OCC(=O)O
Outline: as §1

doramapimod = compound: Cc1ccc(-n2nc(C(C)(C)C)cc2NC(=O)Nc2ccc(OCCN3CCOCC3)c3ccccc23)cc1 [doramapimod]
Outline: as §1

ispinesib = compound: Cc1ccc(C(=O)N(CCCN)[C@@H](c2nc3cc(Cl)ccc3c(=O)n2Cc2ccccc2)C(C)C)cc1 [ispinesib]
Outline: as §1

bafetinib = compound: Cc1ccc(NC(=O)c2ccc(CN3CC[C@H](N(C)C)C3)c(C(F)(F)F)c2)cc1Nc1nccc(-c2cncnc2)n1 [bafetinib]
Outline: as §1

[5] = compound: Cc1cccc(CC(=O)N2CCc3c2ccc(-c2cn(C)c4ncnc(N)c24)c3F)n1
Outline: as §1

nilotinib = compound: Cc1cn(-c2cc(NC(=O)c3ccc(C)c(Nc4nccc(-c5cccnc5)n4)c3)cc(C(F)(F)F)c2)cn1 [nilotinib]
Outline: as §1

[6] = compound: Cc1nc(Nc2n[nH]c3c2CN(C(=O)N[C@H](CN(C)C)c2ccccc2)C3(C)C)c2sccc2n1
Outline: as §1

dasatinib = compound: Cc1nc(Nc2ncc(C(=O)Nc3c(C)cccc3Cl)s2)cc(N2CCN(CCO)CC2)n1 [dasatinib]
Outline: as §1

[7] = compound: Cc1ncc(-c2ccnc(Nc3ccc(S(C)(=O)=O)cc3)n2)n1C(C)C
Outline: as §1

[8] = compound: Cn1cc(-c2ccc3c(c2)CCN3C(=O)Cc2cccc(C(F)(F)F)c2)c2c(N)ncnc21
Outline: as §1

[9] = compound: Cn1cc(-c2ccc3nnc(C(F)(F)c4ccc5ncccc5c4)n3n2)cn1
Outline: as §1

tipifarnib = compound: Cn1cncc1[C@@](N)(c1ccc(Cl)cc1)c1ccc2c(c1)c(-c1cccc(Cl)c1)cc(=O)n2C [tipifarnib]
Outline: as §1

mubritinib = compound: FC(F)(F)c1ccc(/C=C/c2nc(COc3ccc(CCCCn4ccnn4)cc3)co2)cc1 [mubritinib]
Outline: as §1

Measured: log2 fold change

CASTOR2 (UniProt A6NHX0)
UniProt A6NHX0, sequence (A6NHX0 whole entry, looked up): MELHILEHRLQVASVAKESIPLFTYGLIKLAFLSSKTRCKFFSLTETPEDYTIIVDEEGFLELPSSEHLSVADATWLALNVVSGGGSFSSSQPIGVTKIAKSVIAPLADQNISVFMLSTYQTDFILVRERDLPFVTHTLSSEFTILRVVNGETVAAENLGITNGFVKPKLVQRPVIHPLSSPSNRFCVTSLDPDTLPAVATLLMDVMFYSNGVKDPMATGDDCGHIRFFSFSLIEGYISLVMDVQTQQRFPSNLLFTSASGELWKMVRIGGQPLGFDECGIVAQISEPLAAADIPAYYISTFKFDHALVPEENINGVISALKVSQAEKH
inactive: [1] -0.053 | crizotinib 0.045 | [2] 0.088 | [3] -0.022 | duvelisib 0.075 | gandotinib -0.018 | tozasertib -0.113 | [4] 0.008 | doramapimod 0.037 | ispinesib 0.018 | bafetinib -0.063 | [5] 0.019 | nilotinib 0.011 | [6] 0.02 | dasatinib -0.024 | [7] -0.039 | [8] -0.019 | [9] -0.032 | tipifarnib -0.311 | mubritinib -0.032

C4orf33 (UniProt Q8N1A6)
UniProt Q8N1A6, sequence (Q8N1A6 whole entry, looked up): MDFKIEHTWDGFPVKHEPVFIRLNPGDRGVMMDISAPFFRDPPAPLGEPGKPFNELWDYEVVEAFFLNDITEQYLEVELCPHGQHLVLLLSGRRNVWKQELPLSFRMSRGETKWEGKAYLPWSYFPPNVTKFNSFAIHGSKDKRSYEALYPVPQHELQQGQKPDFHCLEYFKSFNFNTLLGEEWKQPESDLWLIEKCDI
inactive: [1] 0.025 | crizotinib -0.098 | [2] 0.001 | [3] -0.209 | duvelisib 0.033 | gandotinib 0.019 | tozasertib -0.093 | [4] 0.005 | doramapimod -0.003 | ispinesib -0.038 | bafetinib -0.143 | [5] 0.01 | nilotinib 0.03 | [6] -0.024 | dasatinib -0.002 | [7] -0.1 | [8] 0.056 | [9] 0.031 | tipifarnib -0.007 | mubritinib 0.054

CAMSAP1 isoform 3 (UniProt Q5T5Y3)
UniProt Q5T5Y3, sequence (Q5T5Y3 whole entry, looked up): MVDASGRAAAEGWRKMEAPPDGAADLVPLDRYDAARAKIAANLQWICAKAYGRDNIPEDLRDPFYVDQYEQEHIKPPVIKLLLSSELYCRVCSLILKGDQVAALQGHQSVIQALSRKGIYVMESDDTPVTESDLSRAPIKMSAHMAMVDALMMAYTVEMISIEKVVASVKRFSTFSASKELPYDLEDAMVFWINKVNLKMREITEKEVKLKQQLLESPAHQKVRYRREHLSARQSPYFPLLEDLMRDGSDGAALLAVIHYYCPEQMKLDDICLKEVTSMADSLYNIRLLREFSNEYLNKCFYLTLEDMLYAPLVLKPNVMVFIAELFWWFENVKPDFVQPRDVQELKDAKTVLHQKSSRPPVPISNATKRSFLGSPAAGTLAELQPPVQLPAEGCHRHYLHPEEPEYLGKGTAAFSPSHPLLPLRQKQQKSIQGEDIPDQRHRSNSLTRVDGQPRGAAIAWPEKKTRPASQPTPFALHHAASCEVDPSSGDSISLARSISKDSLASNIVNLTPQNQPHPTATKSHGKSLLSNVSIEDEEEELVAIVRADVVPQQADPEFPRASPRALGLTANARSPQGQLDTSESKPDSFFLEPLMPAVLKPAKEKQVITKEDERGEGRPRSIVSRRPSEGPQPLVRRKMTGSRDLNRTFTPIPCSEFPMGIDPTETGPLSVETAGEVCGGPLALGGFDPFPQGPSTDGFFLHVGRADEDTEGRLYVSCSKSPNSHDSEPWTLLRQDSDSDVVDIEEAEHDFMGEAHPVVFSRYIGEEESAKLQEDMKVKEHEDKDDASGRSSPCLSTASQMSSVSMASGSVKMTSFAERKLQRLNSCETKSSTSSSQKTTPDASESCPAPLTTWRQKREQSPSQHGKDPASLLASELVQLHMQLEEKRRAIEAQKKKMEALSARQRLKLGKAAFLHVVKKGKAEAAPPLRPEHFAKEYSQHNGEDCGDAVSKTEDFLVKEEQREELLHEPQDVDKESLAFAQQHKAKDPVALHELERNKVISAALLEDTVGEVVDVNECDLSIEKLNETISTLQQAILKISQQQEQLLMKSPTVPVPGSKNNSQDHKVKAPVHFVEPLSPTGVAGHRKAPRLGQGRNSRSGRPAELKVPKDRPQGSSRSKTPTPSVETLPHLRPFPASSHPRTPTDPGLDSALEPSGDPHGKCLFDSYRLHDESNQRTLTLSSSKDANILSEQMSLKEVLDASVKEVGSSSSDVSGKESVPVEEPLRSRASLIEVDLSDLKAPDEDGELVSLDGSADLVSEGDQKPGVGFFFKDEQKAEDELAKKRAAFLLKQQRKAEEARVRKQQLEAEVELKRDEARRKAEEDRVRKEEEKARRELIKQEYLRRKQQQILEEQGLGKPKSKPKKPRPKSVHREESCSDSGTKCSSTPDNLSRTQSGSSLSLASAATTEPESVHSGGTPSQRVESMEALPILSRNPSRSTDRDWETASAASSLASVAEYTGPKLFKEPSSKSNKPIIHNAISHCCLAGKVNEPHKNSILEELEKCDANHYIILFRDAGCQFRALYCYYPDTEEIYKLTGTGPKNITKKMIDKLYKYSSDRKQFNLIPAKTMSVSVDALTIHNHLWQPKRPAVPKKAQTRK
inactive: [1] 0.05 | crizotinib -0.11 | [2] 0.073 | [3] 0.041 | duvelisib -0.019 | gandotinib -0.039 | tozasertib -0.04 | [4] 0.02 | doramapimod 0.008 | ispinesib -0.124 | bafetinib -0.019 | [5] -0.05 | nilotinib 0.043 | [6] -0.061 | dasatinib -0.144 | [7] -0.055 | [8] 0.091 | [9] -0.021 | tipifarnib -0.132 | mubritinib -0.005

COPS4 (UniProt Q9BT78)
UniProt Q9BT78, sequence (Q9BT78 whole entry, looked up): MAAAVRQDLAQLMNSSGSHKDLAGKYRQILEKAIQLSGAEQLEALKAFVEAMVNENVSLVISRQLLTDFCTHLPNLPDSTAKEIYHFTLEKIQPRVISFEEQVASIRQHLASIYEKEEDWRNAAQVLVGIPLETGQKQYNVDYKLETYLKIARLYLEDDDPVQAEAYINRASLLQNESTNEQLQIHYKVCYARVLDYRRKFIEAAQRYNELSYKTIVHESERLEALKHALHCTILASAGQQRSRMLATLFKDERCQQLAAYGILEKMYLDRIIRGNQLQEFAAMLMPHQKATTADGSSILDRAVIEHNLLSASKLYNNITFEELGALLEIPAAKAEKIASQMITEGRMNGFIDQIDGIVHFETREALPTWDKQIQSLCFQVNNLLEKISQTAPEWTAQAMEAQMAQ
inactive: [1] -0.01 | crizotinib 0.112 | [2] 0.064 | [3] -0.064 | duvelisib 0.029 | gandotinib 0.022 | tozasertib 0.036 | [4] 0.002 | doramapimod -0.014 | ispinesib 0.086 | bafetinib 0.003 | [5] 0 | nilotinib 0 | [6] -0.01 | dasatinib -0.023 | [7] 0.007 | [8] 0.031 | [9] 0.003 | tipifarnib -0.012 | mubritinib 0.031

CCDC59 (UniProt Q9P031)
UniProt Q9P031, sequence (Q9P031 whole entry, looked up): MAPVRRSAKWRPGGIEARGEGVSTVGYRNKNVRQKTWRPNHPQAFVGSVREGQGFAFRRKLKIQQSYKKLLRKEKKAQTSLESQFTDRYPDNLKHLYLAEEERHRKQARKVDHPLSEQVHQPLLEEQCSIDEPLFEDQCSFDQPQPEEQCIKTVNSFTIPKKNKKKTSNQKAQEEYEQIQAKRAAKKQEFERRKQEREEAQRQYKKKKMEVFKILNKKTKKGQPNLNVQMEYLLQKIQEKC
inactive: [1] 0.09 | crizotinib -0.084 | [2] 0 | [3] 0.389 | duvelisib -0.157 | gandotinib 0.186 | tozasertib 0.01 | [4] 0.006 | doramapimod 0.164 | ispinesib -0.136 | bafetinib 0.117 | [5] -0.041 | nilotinib 0.032 | [6] 0.048 | dasatinib 0.037 | [7] 0.028 | [8] -0.277 | [9] -0.13 | tipifarnib 0.09 | mubritinib -0.056

CMTR1 (UniProt Q8N1G2)
inactive: [1] 0.02 | crizotinib 0.014 | [2] 0.011 | [3] 0.059 | duvelisib 0.05 | gandotinib 0.025 | tozasertib 0.002 | [4] 0.029 | doramapimod -0.036 | ispinesib -0.002 | bafetinib -0.054 | [5] 0 | nilotinib -0.059 | [6] -0.01 | dasatinib -0.059 | [7] 0.035 | [8] -0.033 | [9] 0.044 | tipifarnib -0.03 | mubritinib 0.029

CBX5 (UniProt P45973)
inactive: [1] 0.012 | crizotinib 0.128 | [2] -0.037 | [3] -0.058 | duvelisib 0.029 | gandotinib -0.015 | tozasertib -0.01 | [4] 0.059 | doramapimod -0.045 | ispinesib 0.092 | bafetinib -0.019 | [5] 0.01 | nilotinib 0.002 | [6] -0.138 | dasatinib -0.069 | [7] -0.064 | [8] -0.01 | [9] -0.02 | tipifarnib -0.048 | mubritinib 0.062

CDK5 (UniProt Q00535)
UniProt Q00535, sequence (Q00535 whole entry, looked up): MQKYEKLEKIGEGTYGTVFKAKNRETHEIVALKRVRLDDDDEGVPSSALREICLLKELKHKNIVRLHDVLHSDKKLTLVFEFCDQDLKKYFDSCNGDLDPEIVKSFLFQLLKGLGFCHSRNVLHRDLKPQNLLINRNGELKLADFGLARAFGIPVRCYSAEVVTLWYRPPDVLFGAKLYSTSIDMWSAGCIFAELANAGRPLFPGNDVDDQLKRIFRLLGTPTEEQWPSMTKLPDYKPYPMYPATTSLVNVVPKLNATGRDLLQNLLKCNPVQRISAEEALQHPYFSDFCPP
inactive: [1] 0.019 | crizotinib -0.076 | [2] 0.037 | [3] -0.022 | duvelisib 0.001 | gandotinib -0.003 | tozasertib -0.055 | [4] 0.008 | doramapimod 0.088 | ispinesib -0.033 | bafetinib -0.091 | [5] 0.035 | nilotinib -0.055 | [6] -0.142 | dasatinib -0.078 | [7] -0.034 | [8] -0.033 | [9] -0.031 | tipifarnib -0.054 | mubritinib -0.103

CASP10 isoform 4 (UniProt Q92851)
inactive: [1] 0.006 | crizotinib -0.102 | [2] 0.015 | [3] -0.137 | duvelisib -0.08 | gandotinib -0.128 | tozasertib 0.177 | [4] 0.201 | doramapimod 0.028 | ispinesib -0.075 | bafetinib 0.001 | [5] -0.394 | nilotinib -0.087 | [6] -0.103 | dasatinib -0.301 | [7] 0.037 | [8] -0.044 | [9] 0.063 | tipifarnib 0.119 | mubritinib 0.084

CIT isoform 4 (UniProt O14578)
inactive: [1] -0.023 | crizotinib -0.077 | [2] -0.013 | [3] 0.08 | duvelisib 0.064 | gandotinib -0.001 | tozasertib 0.093 | [4] -0.033 | doramapimod 0.026 | ispinesib 0.072 | bafetinib -0.01 | [5] 0.07 | nilotinib -0.049 | [6] -0.065 | dasatinib -0.064 | [7] -0.03 | [8] 0.006 | [9] -0.075 | tipifarnib -0.009 | mubritinib 0.031

CKB (UniProt P12277)
inactive: [1] 0.059 | crizotinib -0.174 | [2] 0.077 | [3] 0.053 | duvelisib 0.031 | gandotinib -0.109 | tozasertib -0.058 | [4] 0.021 | doramapimod -0.009 | ispinesib -0.022 | bafetinib 0.02 | [5] 0.02 | nilotinib 0.051 | [6] 0.037 | dasatinib -0.142 | [7] -0.008 | [8] 0.081 | [9] 0.01 | tipifarnib -0.057 | mubritinib 0.062

CTBS (UniProt Q01459)
UniProt Q01459, sequence (Q01459 whole entry, looked up): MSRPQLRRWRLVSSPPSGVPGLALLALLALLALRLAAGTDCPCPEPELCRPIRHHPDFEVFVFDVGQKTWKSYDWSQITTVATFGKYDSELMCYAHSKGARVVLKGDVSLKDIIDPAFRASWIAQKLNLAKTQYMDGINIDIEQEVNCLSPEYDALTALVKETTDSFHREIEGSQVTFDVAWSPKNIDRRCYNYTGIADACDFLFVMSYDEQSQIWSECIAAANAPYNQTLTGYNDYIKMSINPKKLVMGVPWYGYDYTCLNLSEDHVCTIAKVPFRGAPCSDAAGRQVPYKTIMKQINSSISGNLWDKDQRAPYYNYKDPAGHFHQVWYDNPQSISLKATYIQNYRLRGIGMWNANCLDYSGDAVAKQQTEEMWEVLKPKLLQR
active: bafetinib -0.483
inactive: [1] -0.05 | crizotinib -0.166 | [2] -0.078 | [3] 0.04 | duvelisib 0.017 | gandotinib -0.078 | tozasertib 0.069 | [4] -0.018 | doramapimod 0.009 | ispinesib -0.092 | [5] -0.069 | nilotinib 0.016 | [6] -0.007 | dasatinib -0.006 | [7] -0.077 | [8] -0.093 | [9] 0.162 | tipifarnib 0.091 | mubritinib 0.025

C9orf72 (UniProt Q96LT7)
UniProt Q96LT7, sequence (Q96LT7 whole entry, looked up): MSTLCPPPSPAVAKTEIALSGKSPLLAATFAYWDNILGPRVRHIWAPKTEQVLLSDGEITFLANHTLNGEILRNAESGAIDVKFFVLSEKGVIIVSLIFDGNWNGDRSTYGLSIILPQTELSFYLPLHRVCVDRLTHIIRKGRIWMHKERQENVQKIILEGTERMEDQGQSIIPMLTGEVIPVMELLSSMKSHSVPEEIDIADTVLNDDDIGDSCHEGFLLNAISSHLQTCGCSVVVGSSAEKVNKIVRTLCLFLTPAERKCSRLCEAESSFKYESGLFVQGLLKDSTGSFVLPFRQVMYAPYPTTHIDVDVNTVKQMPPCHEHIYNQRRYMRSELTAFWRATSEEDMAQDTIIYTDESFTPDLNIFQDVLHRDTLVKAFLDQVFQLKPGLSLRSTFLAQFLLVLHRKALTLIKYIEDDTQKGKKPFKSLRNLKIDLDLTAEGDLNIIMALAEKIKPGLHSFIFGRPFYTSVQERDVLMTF
active: gandotinib -0.313
inactive: [1] 0.058 | crizotinib -0.134 | [2] -0.024 | [3] -0.048 | duvelisib 0.008 | tozasertib -0.019 | [4] 0.057 | doramapimod 0.01 | ispinesib 0.04 | bafetinib 0.029 | [5] -0.018 | nilotinib 0.031 | [6] 0.073 | dasatinib -0.004 | [7] 0.006 | [8] 0.085 | [9] -0.05 | tipifarnib 0.033 | mubritinib 0.021

CBR1 (UniProt P16152)
UniProt P16152, sequence (P16152 whole entry, looked up): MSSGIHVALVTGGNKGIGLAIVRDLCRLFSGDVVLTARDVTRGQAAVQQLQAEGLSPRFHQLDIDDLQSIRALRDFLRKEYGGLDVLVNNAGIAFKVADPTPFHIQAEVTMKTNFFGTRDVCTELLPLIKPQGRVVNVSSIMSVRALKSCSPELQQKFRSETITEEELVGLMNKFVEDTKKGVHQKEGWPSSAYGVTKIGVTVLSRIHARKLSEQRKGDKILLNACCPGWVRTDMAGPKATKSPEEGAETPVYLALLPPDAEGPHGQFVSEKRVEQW
inactive: [1] 0.006 | crizotinib 0.048 | [2] 0.052 | [3] -0.163 | duvelisib 0.038 | gandotinib 0.034 | tozasertib -0.025 | [4] -0.024 | doramapimod 0.003 | ispinesib 0.194 | bafetinib 0 | [5] 0.011 | nilotinib -0.012 | [6] 0.003 | dasatinib -0.02 | [7] 0.022 | [8] 0.081 | [9] -0.031 | tipifarnib -0.044 | mubritinib -0.01

CS (UniProt O75390)
inactive: [1] 0.044 | crizotinib -0.122 | [2] 0.072 | [3] -0.034 | duvelisib 0.059 | gandotinib -0.037 | tozasertib 0.027 | [4] 0.061 | doramapimod 0.017 | ispinesib -0.157 | bafetinib 0.013 | [5] -0.061 | nilotinib 0.011 | [6] -0.051 | dasatinib -0.131 | [7] -0.097 | [8] 0.075 | [9] 0.083 | tipifarnib -0.033 | mubritinib 0.015

CASC3 (UniProt O15234)
UniProt O15234, sequence (O15234 whole entry, looked up): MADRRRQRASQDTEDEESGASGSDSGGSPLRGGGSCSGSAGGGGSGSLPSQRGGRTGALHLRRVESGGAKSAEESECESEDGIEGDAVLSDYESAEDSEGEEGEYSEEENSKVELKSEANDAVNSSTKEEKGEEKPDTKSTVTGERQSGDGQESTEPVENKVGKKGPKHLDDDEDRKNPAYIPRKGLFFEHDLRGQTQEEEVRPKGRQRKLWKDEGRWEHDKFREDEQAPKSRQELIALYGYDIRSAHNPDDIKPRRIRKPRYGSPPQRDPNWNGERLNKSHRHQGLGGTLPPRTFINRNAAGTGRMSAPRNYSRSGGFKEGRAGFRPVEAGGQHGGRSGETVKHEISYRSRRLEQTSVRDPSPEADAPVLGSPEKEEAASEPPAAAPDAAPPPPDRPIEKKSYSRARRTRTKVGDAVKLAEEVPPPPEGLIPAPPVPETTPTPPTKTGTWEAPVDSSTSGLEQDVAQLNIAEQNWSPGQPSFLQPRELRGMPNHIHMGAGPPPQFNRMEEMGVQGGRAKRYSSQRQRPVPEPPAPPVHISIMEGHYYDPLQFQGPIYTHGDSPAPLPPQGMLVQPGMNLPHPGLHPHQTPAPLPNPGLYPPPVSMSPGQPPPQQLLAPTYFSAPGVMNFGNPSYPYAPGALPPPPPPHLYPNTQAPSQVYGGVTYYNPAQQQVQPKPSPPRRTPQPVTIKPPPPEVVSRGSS
active: crizotinib 0.537 | [2] -0.412 | gandotinib 0.484 | [6] 0.481 | [7] 0.511
inactive: [1] -0.228 | [3] 0.243 | duvelisib 0.065 | tozasertib -0.088 | [4] -0.067 | doramapimod -0.025 | ispinesib -0.094 | bafetinib -0.064 | [5] -0.069 | nilotinib -0.064 | dasatinib 0.031 | [8] -0.079 | [9] -0.069 | tipifarnib 0.004 | mubritinib 0.084
